# Measurements reported in PubChem BioAssay (NCATS).
# Inconclusive results are not listed. Activity calls are given as the source filed them. Calls come from the whole dose curve; as a rule, active = well fitted inhibition curve with a large enough effect; inconclusive = small, poorly fitted or top-dose-only effect, or effect the other way; inactive = flat fitted curve, though single readings scatter.
# Biological target: ATP-dependent 6-phosphofructokinase (Trypanosoma brucei brucei) (UniProt O15648)
# Sequence (O15648 whole entry, looked up): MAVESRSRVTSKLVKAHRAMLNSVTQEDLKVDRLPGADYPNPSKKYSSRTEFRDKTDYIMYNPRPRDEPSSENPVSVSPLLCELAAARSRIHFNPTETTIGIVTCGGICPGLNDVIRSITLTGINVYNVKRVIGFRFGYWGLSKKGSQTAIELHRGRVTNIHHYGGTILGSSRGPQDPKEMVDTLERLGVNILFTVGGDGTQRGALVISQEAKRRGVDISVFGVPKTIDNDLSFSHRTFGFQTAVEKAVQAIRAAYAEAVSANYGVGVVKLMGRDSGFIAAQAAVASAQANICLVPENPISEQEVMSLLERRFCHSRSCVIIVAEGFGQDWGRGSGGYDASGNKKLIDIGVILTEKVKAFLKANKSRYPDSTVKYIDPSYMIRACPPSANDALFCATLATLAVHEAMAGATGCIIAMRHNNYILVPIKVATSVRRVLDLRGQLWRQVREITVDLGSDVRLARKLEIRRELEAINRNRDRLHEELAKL
# Assay: qHTS Assay to Find Inhibitors of T. brucei phosphofructokinase: hit validation (AID 492961);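 note: luminescence reports ADP formed as PFK phosphorylates fructose-6-phosphate with ATP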
# Details: T. brucei PFK, ADP-Glo luminescence; series mostly up to 51.4 µM; activity change, negative = inhibition: at the top concentration
# From the text: NIH Molecular Libraries Probe Production Network [MLPCN] NIH Chemical Genomics Center [NCGC] Grant: 1 R03 MH092153-01 PI Name: Malcolm Walkinshaw, University of Edinburgh NCGC Assay Overview: Various species of the protozoan family Trypanosomatidae are responsible for a range of serious human diseases in tropical and subtropical areas of the world. […] Many of the disorders caused by trypanosomatids are fatal if left untreated, but most currently used drugs are inefficient and toxic. […] Oxidative metabolism involving the mitochondrial tricarboxylic acid cycle and oxidative phosphorylation are repressed in these parasites, and recent RNA interference (RNAi) experiments have shown that even partial depletion of certain individual glycolytic enzymes can lead to the death of cultured parasites. One such glycolytic enzyme, phosphofructokinase (PFK), catalyzes the formation of fructose-1,6-bisphosphate (F1,6BP) and ADP from fructose-6-phosphate (F6P) and ATP, and in many metabolic circumstances makes an important contribution to the control of flux through the glycolytic pathway. As a specific glycolytic target, PFK is particularly attractive as it catalyzes the first irreversible step in glycolysis, and structural and kinetic studies have shown very substantial and essential differences from corresponding host enzymes, allowing for the discovery of parasite-selective inhibitors. The goal of this screen is to find small-molecule inhibitors of T. brucei PFK using a biochemical assay that measures PFK activity as a function of ADP production. A luminescence-based assay for T. brucei PFK activity has been developed which uses luciferase to detect production of ADP. Traditional luciferase-based nucleotide detection reagents rely on ATP production as a direct substrate for the luciferase reaction; however, PFK catalyzes the transfer of a phosphate from ATP to F6P, resulting in the net depletion of ATP. To directly measure the ADP product of the PFK reaction, we used the ADP-Glo detection kit (Promega), which utilizes two separate reactions to 1) deplete all remaining uncatalyzed ATP and 2) convert all remaining ADP to ATP, which is then detected through a traditional luciferase-coupled reaction. Compounds were screened as a concentration-titration series that ranged from 57 uM to 0.7 nM.
# NCGC Assay Protocol Summary: Substrate buffer was dispensed into white, solid 1536-well plates at 3uL/well in 0.1M triethanolamine (TEA) buffer, pH 8.0, containing final concentrations of 5 mM MgCl2, 0.01% Tween20, 0.5 mM fructose-6-phosphate (F6P) and 0.1mM ATP. Then, 23 nL of compounds or DMSO were delivered to each well using a pin tool. One uL T. brucei PFK (0.1M TEA, 0.01% Tween20, 0.1% bovine serum albumin (BSA) and 1.25nM PFK, final concentrations) was then dispensed, and plates were incubated at room temperature for 45 min. The luminescent detection reagent, ADP-Glo (Promega), was then added in two steps: the first reagent, ADP-Glo (which converts remaining uncatalyzed ATP), was added at 2.5uL/well and incubated for ten minutes at room temperature, and the second component, Kinase Detection reagent (which converts ADP to ATP as a substrate for luciferase-based luminescence), was added immediately after at 5uL/well, followed by one final ten minute room temperature incubation. The plates were measured on a ViewLux plate reader for luminescent signal using a clear filter with a one second exposure. The %Activity was determined from the corrected luminescence values. As no specific T. brucei PFK inhibitors have been identified in the literature, 1x (1.25nM) and 0x PFK enzyme controls (untreated) were included to normalize %Activity of identified inhibitors; 0x enzyme values corresponded to 100%Activity (full inhibition), while 1x PFK enzyme values were used to normalize 0%Activity (no inhibition). Concentration-response curves were fitted to the signals arising from the resulting luminescence. […]
row,Structure (SMILES),"activity change, negative = inhibition"
1,CC(C)CN(C[C@@H](O)[C@H](Cc1ccccc1)NC(=O)O[C@H]1CO[C@H]2OCC[C@H]21)S(=O)(=O)c1ccc(N)cc1,-2.67% (inactive)
2,O=C(O)c1nc(=O)[nH]c(=O)[nH]1,-10.1% (inactive)
3,O=C1C(CCC(O)c2ccc(F)cc2)C(c2ccc(O)cc2)N1c1ccc(F)cc1 (centres undefined),-0.787% (inactive)
4,Clc1ccc(COC(Cn2ccnc2)c2ccc(Cl)cc2Cl)c(Cl)c1 (centres undefined),-6.9% [at 24.3 µM] (inactive)
5,CN1CC(=O)N2C(Cc3c([nH]c4ccccc34)[C@H]2c2ccc3c(c2)OCO3)C1=O (some centres undefined),-8.89% (inactive)
6,N#CC(c1ccc(Cl)cc1)c1c(Cl)cc(-n2ncc(=O)[nH]c2=O)cc1Cl (centres undefined),0% (inactive)
7,CN1CCN2c3ncccc3Cc3ccccc3C2C1 (centres undefined),-6.51% (inactive)
8,N#Cc1c(N(CC(=O)O)CC(=O)O)sc(C(=O)O)c1CC(=O)O,-8.15% (inactive)
9,COc1ccnc(CS(=O)c2nc3ccc(OC(F)F)cc3[nH]2)c1OC (centres undefined),-18.3% (inactive)
10,CS(=O)(=O)c1ccc(C2=C(c3ccccc3)C(=O)OC2)cc1,4% (inactive)
11,NCC1CCC(C(=O)O)CC1 (centres undefined),6.55% [at 24.3 µM] (inactive)
12,NS(=O)(=O)c1cc(Cl)c(Cl)c(S(N)(=O)=O)c1,-2.48% [at 24.3 µM] (inactive)
13,COc1c(C)c2c(c(O)c1CC=C(C)CCC(=O)OCCN1CCOCC1)C(=O)OC2,-7.03% (inactive)
14,COc1cc2c(cc1OC)CC(=O)N(CCCN(C)C[C@H]1Cc3cc(OC)c(OC)cc31)CC2,3.9% (inactive)
